Reference: ChEMBL document CHEMBL2218924, “A broad activity screen in support of a chemogenomic map for kinase signalling research and drug discovery” (Biochem J, 2013)

Biological target: Ribosomal protein S6 kinase alpha-1 (Homo sapiens) (UniProt Q15418)
Conditions: at 1 µM

Sequence of Ribosomal protein S6 kinase alpha-1 (Homo sapiens) (Q15418 whole entry): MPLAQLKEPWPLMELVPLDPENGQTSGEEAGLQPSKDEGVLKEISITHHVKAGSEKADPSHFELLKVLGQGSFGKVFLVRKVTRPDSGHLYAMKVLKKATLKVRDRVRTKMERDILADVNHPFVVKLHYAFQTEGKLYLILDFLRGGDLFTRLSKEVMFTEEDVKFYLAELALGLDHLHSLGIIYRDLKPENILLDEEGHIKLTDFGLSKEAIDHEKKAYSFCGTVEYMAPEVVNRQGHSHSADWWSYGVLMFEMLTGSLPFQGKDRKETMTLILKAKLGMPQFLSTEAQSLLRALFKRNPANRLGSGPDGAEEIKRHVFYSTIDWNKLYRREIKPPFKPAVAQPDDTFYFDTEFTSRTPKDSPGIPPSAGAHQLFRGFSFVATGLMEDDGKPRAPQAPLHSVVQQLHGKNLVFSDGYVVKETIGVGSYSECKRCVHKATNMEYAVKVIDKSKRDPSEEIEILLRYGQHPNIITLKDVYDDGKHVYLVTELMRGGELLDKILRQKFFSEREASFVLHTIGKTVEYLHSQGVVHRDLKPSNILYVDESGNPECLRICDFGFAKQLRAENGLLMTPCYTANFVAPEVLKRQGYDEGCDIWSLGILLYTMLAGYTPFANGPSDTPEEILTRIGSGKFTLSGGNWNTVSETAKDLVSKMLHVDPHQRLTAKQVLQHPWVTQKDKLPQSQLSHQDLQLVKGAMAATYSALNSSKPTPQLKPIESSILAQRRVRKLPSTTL

Row | SMILES | residual activity
1 | Nc1cccc(-c2cc3c(Oc4cccc(O)c4)ncnc3[nH]2)c1 | 97%
2 | N#Cc1cnc2cnc(NCc3cccnc3)cc2c1Nc1ccc(F)c(Cl)c1 | 2%
3 | O=C(Nc1cccc(Nc2nccc(Nc3cccc(C(F)(F)F)c3)n2)c1)C1CC1 | 78%
4 | CC(C)n1cnc2c(NCc3ccccc3)nc(NCCCO)nc21 | 102%
5 | COc1cc2ncnc(Nc3ccc(Oc4ccccc4)cc3)c2cc1OC | 122%
6 | O=C(O)c1ccc2c3c1cccc3c(=O)n1c3ccccc3nc21 | 103%
7 | Cn1cnc2cc3c(Nc4cccc(Br)c4)ncnc3cc21 | 97%
8 | O=C1Nc2ccc(Br)cc2/C1=C\c1cc2c([nH]1)CCCC2 | 84%
9 | N#CCCc1ccc2c(c1)-c1[nH]c3ccc([N+](=O)[O-])cc3c1CC(=O)N2 | 45%
10 | Cc1ccc(S(=O)(=O)/C=C/C#N)cc1 | 94%
11 | O=C1NC(=O)c2cc(Nc3ccc(F)cc3)c(Nc3ccc(F)cc3)cc21 | 87%
12 | CCN(CC)C(=O)c1ccc(Nc2nc(OCC3CCCCC3)c3nc[nH]c3n2)cc1 | 58%
13 | Cn1cc(/C=C2\C(=O)Nc3ccc(S(N)(=O)=O)cc32)c2ccccc21 | 9%
14 | O=C1Nc2ccccc2/C1=C1/Nc2ccccc2/C1=N\OCCC(O)CO (stereo unspecified) | 18%
15 | c1ccc(-c2n[nH]c3c2oc2ccccc23)cc1 | 97%
16 | NC(=O)c1ccc2[nH]c(-c3ccc(Oc4ccc(Cl)cc4)cc3)nc2c1 | 91%
17 | N#CC(C#N)=C(N)/C(C#N)=C/c1ccc(O)cc1 | 94%
18 | Cc1cc(Nc2nc(-c3ccccc3)nc3ccccc23)n[nH]1 | 51%
19 | Cc1cc2ncc(-c3ccccc3)nc2cc1C | 95%
20 | Cc1nc2cc3nc(-c4cccs4)cnc3cc2n1C | 115%
21 | CO[C@H]1[C@@H](OC)C[C@H](C)[C@@H](OC)C2=CC(=O)C=C(NC(=O)/C(C)=C/C=C/[C@H](OC)[C@@H](OC(N)=O)/C(C)=C/[C@@H]1C)C2=O | 115%
22 | CN(C)CCCn1cc(C2=C(c3c[nH]c4ccccc34)C(=O)NC2=O)c2ccccc21 | 15%
23 | Oc1ccc(-c2nc(-c3ccc(F)cc3)c(-c3ccncc3)[nH]2)cc1 | 117%
24 | COc1cc2ncnc(N3CCN(C(=O)Nc4ccc(Oc5ccccc5)cc4)CC3)c2cc1OC | 93%
25 | O=C1NC(=O)/C(=C\c2ccc3nccnc3c2)S1 | 112%
26 | Oc1ccc(Nc2nc(-c3ccc(Cl)cc3)cs2)cc1 | 113%
